# Results reported in PubChem BioAssay (NCI).
# This is part of a sample that, as a whole, favours compounds with a hit. Of some 79,000 tested, about 15% had one in any assay. Unmarked numbers belong to inactive results. Calls of active or inactive are those of the source. Cut-off read from the data, not from the text of the source: active = growth inhibition above about 70%; inactive = the rest.
# Key:
# [1] = NCI Yeast Anticancer Drug Screen. Data for the rad50 strain (AID 155);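 note: 0% = growth of vehicle-only cultures of the same strain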; details: S. cerevisiae rad50 strain growth inhibition; at 50.0 µM; stronger effect = higher value
# Method in brief: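 Cells are treated with compound, grown, and their growth is then scored against vehicle-only cultures of the same repair-deficient yeast strain.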
# [2] = NCI Yeast Anticancer Drug Screen. Data for the mec2-1 strain (AID 157); details: S. cerevisiae mec2-1 strain, at 50.0 µM, stronger effect = higher value
# Method in brief: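 Strain: mec2-1 (DNA repair/cell cycle alteration). Compound exposure, then growth measured; inhibition expressed relative to vehicle.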
# [3] = NCI Yeast Anticancer Drug Screen. Data for the sgs1 mgt1 strain (AID 161);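 note: 0% = growth of cultures given vehicle only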; details: S. cerevisiae sgs1 mgt1 strain, at 50.0 µM, stronger effect = higher value
# Method in brief: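 Inhibition of yeast growth, normalised to vehicle-treated controls, is reported for a strain bearing genetic alterations in DNA damage repair.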
# [4] = NCI Yeast Anticancer Drug Screen. Data for the cln2 rad14 strain (AID 165);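 note: 0% = growth equal to vehicle treated cultures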; details: S. cerevisiae cln2 rad14 strain, at 50.0 µM, stronger effect = higher value
# Method in brief: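 Compounds are applied to the cln2 rad14 yeast strain, and growth is then compared with that of vehicle-treated cultures to give inhibition.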
# [5] = NCI Yeast Anticancer Drug Screen. Data for the bub3 strain (AID 167); details: S. cerevisiae bub3 mutant strain, at 50.0 µM, stronger effect = higher value
# Method in brief: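 Part of a panel of yeast mutants defective in DNA damage repair or cell cycle regulation. Each strain is grown with compound, and inhibition is calculated relative to solvent-treated cultures.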
# [6] = NCI Yeast Anticancer Drug Screen. Data for the mlh1 rad18 strain (AID 175); details: S. cerevisiae mlh1 rad18 strain growth inhibition; at 50.0 µM; stronger effect = higher value
# Method in brief: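 Read-out is yeast growth inhibition, calculated against vehicle-only controls. The compound was applied to a strain engineered with DNA damage repair alterations.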
Structure (SMILES),growth inhibition [1],growth inhibition [2],growth inhibition [3],growth inhibition [4],growth inhibition [5],growth inhibition [6]
c1ccc2c(c1)Nc1nsnc1N2,3.8%,-9.4%,-6%,13.8%,13.2%,2.25%
CC(C)(C)c1ccc(-n2c3nc(=O)n(-c4ccccc4CO)c(=O)c-3cc3ccccc32)cc1,-9.75%,-12.8%,-9.5%,-11.6%,-0.95%,4.95%
CC1=C2C(=CC(C)(CO)C2O)C(O)C(C)(O)C12CC2 (stereo not given),21.1%,-5.15%,-17.1%,1.95%,-13.9%,-29.8%
CC(=O)Nc1cc(C)cc(Br)c1,-6.85%,-4.1%,-10.1%,9.05%,1.5%,-9.55%
C1=Nc2ccccc2/C1=C/c1cccs1,35.5%,37%,12.1%,-47.4%,13%,48.8%
Nc1nc2c(ncn2-c2cccc(Cl)c2)c(=O)[nH]1,-0.9%,16.5%,7.55%,-7.5%,31.5%,13.8%
CC/C(=N\O)c1ccc2cc(Cl)c3ccccc3c2c1,21.7%,25.4%,44.5%,8.75%,54.2%,31.9%
CCOC(CNCc1ccncc1)OCC,-19.8%,-20.3%,-26.8%,4.9%,-31%,-10.9%
Clc1ccc(CSc2cnnc(Cl)c2SCc2ccc(Cl)cc2)cc1,8.1%,-4.5%,8.2%,22.8%,-2.15%,3.05%
CC1CC[N-]C(N)N1.CC1CC[N-]C(N)N1.[Cl][Pd][Cl] (stereo not given),-3.5%,-0.4%,6.75%,-34.4%,-0.15%,-7.1%
C=C(c1ccccc1)N1N=NC2CCOC21 (stereo not given),-4.25%,-10%,4.2%,-20.6%,-16.8%,-8.65%
O=C1/C(=C/c2cccs2)CCc2ccccc21,20.6%,-12.4%,6.05%,-16.1%,9.7%,31.9%
c1ccc2c(c1)CCCN2c1nc(N2CCCC2)nc(N2CCOCC2)n1,-11.6%,-21.8%,4.4%,7.25%,5.45%,-8.25%
O=C(c1ccc2c(c1)no[n+]2[O-])N(CCO)CCO,58.8%,8.45%,47.1%,92.5% (active),28.4%,19.9%
CC(=O)OC1CCC23COC(CC(C)C2C)C3(Cl)C1 (stereo not given),-0.7%,-4.65%,-3.25%,-8.1%,-11.2%,5.05%
CSC(=N)N1N=C2c3ccccc3CC[C@@H]2[C@@H]1c1ccccc1,-0.1%,-7.3%,-18.9%,38%,-10.8%,-18.4%
N/N=C(\c1ccccc1)C(Nc1ccccc1)c1ccccc1 (stereo not given),11.2%,-3.95%,-2.05%,-29%,-5.15%,7.9%
Cc1cccc2c1C(=O)OC2(c1cccc2ccccc12)c1cccc2ccccc12,-16.4%,3.9%,4.5%,-15.7%,0%,1.6%
Nc1ccccc1Nc1ccncc1,-3%,11.2%,-1.7%,-26.9%,-23.8%,-5.7%
CC(=O)OCC1OC2OC(C)(C)OC2C1NC(=O)C(F)(F)F (stereo not given),16.5%,-2.5%,-8.15%,10.3%,-5.6%,9.25%
